This note sets out measurements from PubChem BioAssay (NCATS).

Records with an inconclusive call do not appear. Unmarked numbers belong to inactive results. Activity calls are given as the source filed them. Calls come from the whole dose curve; as a rule, active = well fitted cell-killing curve with a large enough effect; inconclusive = small, poorly fitted or top-dose-only effect; inactive = flat fitted curve, though single readings scatter.
Potency is the fitted concentration of half-maximal effect.

The nature of the assay: Quantitative highthroughput screen to assess conditional lethalithy of NOMO1 cells grown in RPMI1640 with untreated serum (RPMI+s) (AID 1963876). Note: nearly all actives have a fitted effect of over 35% in size. The following applies: NOMO1 AML cells in RPMI+serum, CellTiter-Glo viability, 48 h; series mostly up to 45.8 µM; viability: at the top concentration. From the text: Assay Provider: Jason Cantor Ph.D.
Department of Biochemistry
University of Wisconsin-Madison, Madison, WI, USA
Chemical screening studies have identified drug sensitivities across hundreds of cancer cell lines but most putative therapeutics fail to translate. Discovery and development of drug candidates in models that more accurately reflect nutrient levels in human blood is a major challenge. Here we performed high-throughput screens in conventional versus Human Plasma-Like Medium (HPLM) to identify compounds that were "missed" when screening using the artificial culture condition. Sets of conditional anticancer compounds spanned phases of clinical development and included non-oncology drugs were assessed. […] We also traced conditional phenotypes for several chemotherapeutics to availability of HPLM-specific metabolites and confirmed others for compounds whose reported targets are encoded by nonessential genes. Our findings establish generalizable strategies for exploiting conditional lethality in HPLM to reveal therapeutic candidates and mechanisms of action in cancer cells.
Described herein are the results of each viability screens against three cell lines: NOMO1 (an acute myeloid leukemia cell line); P12-Ichikawa (a T-cell acute lymphoblastic leukemia); and SEM (a B-cell ALL). Each assay was screened using 3 different cell culture media: homemade human plasma-Like medium with 10% dialyzed fetal bovine serum (HPLM+ds); RPMI1640 with 10% untreated FBS and 5mM glucose (RPMI+s); and RPMI1640 with 10% dialyzed fetal bovine serum and 5 mM glucose (RPMI+ds).
PROTOCOL TABLE (as described by Inglese J, Shamu CE and Guy RK. 2007)
SEQUENCE No. (e.g., 1, 2, 3, etc.); […] (e.g., Cells, Incubation, Reagent, etc.); VALUE and DESCRIPTION.
1; Cells; 5 uL; white, solid bottom 1536-well Greiner assay plate.
2; Compounds; 23 nL; Kalypsis pin tool (Wako USA) equipped with a 1536-well pin head to transfer to the assay plates.
3; Incubation; 48 hours; 37C incubation.
4; Reagent; 3 uL; CellTiter Glo (Promega).
5; Incubation; 5 min, room temperature
6; Detection; Luminescence, Viewlux PerkinElmer.
NOTES (numbers refer to Sequence numbers above)
1. Briefly, 5 ul of cell reagent was dispensed using a Multidrop Combi Dispenser. The NOMO1 and SEM cells were plated at 500 cells/well and the P12-Ichikawa line at 1000 cells/well.
2. After seeding the cells, 23 nL of MIPE 4.1 library compounds (in DMSO) were added to each plate using a Kalypsys 1536 Pintool dispenser. Bortezomib at final concentration of […] and DMSO were added to each plate as positive and negative controls respectively. For each screen, MIPE 4.1 compounds were added over an eleven-point concentration range […] in 3-fold dilutions.
3. Each plate was covered with a stainless steel gasketed lid to prevent evaporation and incubated for 48 hour at 37C, 95% relative humidity, and 5% CO2.
4-5. Three microliter CellTilter-GloTM luminescent substrate mix (Promega) reagent was added to the assay plate and incubated at room temperature for 5 min.
6. The luminescence signal was measured using a ViewLux (PerkinElmer) multiplate reader with a 2 second exposure time per plate. Data for each compound were normalized as percent viability such that measurements for DMSO and the empty well controls in each plate were defined as 100% and 0%, respectively.
(In general: ATP-based viability assays read luminescence as a measure of living cells.)
Consider `COC[C@H]1OC(=O)c2coc3c2[C@@]1(C)C1=C(C3=O)[C@@H]2CC[C@H](O)[C@@]2(C)C[C@@H]1OC(C)=O`, for which the “viability” value is 79.1%. Same read-out and setting: in the case of `c1cc2c(cc1[C@H]1OC[C@H]3[C@H]1CO[C@H]3c1ccc3c(c1)OCO3)OCO2` it was 100%.

For the molecule `CCCC[N+]1(C)[C@H]2CC(OC(=O)[C@H](CO)c3ccccc3)C[C@H]1[C@H]1O[C@H]12` (stereo not given in full), the Potency was 18700 nM (active). As to `C[C@]12CC[C@H]3[C@@H](CCC4=CC(=O)CC[C@@]43C)[C@H]1CC[C@H]2O`, the “viability” value is 106%. As to `CCOC(=O)c1cncn1[C@H](C)c1ccccc1`, the “viability” value was 111%. Turning to `C[C@]12COC(=O)C[C@@H]1CC[C@@H]1[C@H]2CC[C@@]2(C)[C@H]1CC[C@]2(C)O`, the “viability” value is 99.1%. Take `CC1=C2C[C@@H]3[C@@H](CC=C4C[C@@H](O)CC[C@@]43C)[C@@H]2CC[C@]12O[C@H]1C[C@H](C)CN[C@H]1[C@H]2C`: the “viability” value was 90.4%.

On to `O=c1[nH]c2ccc(Cl)cc2c(N[C@@H]2CN3CCC2CC3)c1-c1nc2ccccc2[nH]1`, for which the Potency is 132 nM (active). As for `O=C(N[C@H]1CN2CCC1CC2)c1ccc(Cl)cc1`, the “viability” value is 95.9%.

As for `CCNC(=O)CC1N=C(c2ccc(Cl)cc2)c2cc(OC)ccc2-n2c(C)nnc21` (stereo not given), the “viability” value is 86.7%. For `COc1ccc(C(=O)c2c(C)n(CCN3CCOCC3)c3ccccc23)cc1`, the “viability” value is 99.8%.

Consider `COc1cc(C(=O)N2CC[C@@H](O)[C@@H](N)C2)cc2nc(-c3cc4ccccc4n3CC3CC3)n(C)c12`, for which the Potency is 933 nM (active).

Turning to `CC[C@@H]1[C@@H](C)O[C@@](O)([C@@H](C)[C@H](O)[C@H](C)[C@H]2OC(=O)C=CC=C[C@@H](C)[C@@H]([C@@H](C)[C@@H](O)[C@H](C)[C@@]3(O)C[C@H](O[C@H]4C[C@H](O)[C@H](O)[C@H](C)O4)[C@H](CC)[C@@H](C)O3)OC(=O)C=CC=C[C@@H]2C)C[C@H]1O[C@H]1C[C@H](O)[C@H](O)[C@H](C)O1`, the Potency is 2960 nM (active). Regarding `C=C[C@@H]1CN2CCC1C[C@@H]2[C@@H](O)c1ccnc2ccccc12` (stereo not given in full), the “viability” value was 102%. As for `Cc1cccc(C)c1NC(=O)CN1CCCC1=O`, the “viability” value was 100%. Take `C[C@]12CC[C@H]3[C@@H](CCC4=CC(=O)CC[C@@]43C)[C@H]1CC[C@H]2OC(=O)CCC1CCCC1`: the “viability” value is 94.4%. As to `CN1CCN(c2ccc([N+](=O)[O-])c3no[n+]([O-])c23)CC1`, the “viability” value is 80.2%.

With `COC1=CC(C)=C[C@@H](C)[C@@H](O)[C@@H](C)CC(C)=CC=C[C@H](OC)[C@H]([C@@H](C)[C@@H](O)[C@H](C)[C@@]2(O)C[C@@H](O)[C@H](C)[C@@H](C(C)C)O2)OC1=O`, the Potency was 105 nM (active). Regarding `O=C(O)CNC(=O)c1c(O)c2ccccc2n(Cc2ccccc2)c1=O`, the “viability” value is 102%. Turning to `CCOc1ccccc1-n1c(C(C)N2CCN(C(=O)COc3ccc(Cl)cc3)CC2)nc2ccccc2c1=O` (stereo not given), the Potency was 1320 nM (active). Turning to `O=C(O)C(=O)c1cn(Cc2ccccc2)c2ccc(-c3ccc(OC(F)(F)F)cc3)cc12`, the “viability” value was 99.2%. As for `C[C@@H]1C[C@@H]([C@H](O)CC2CC(=O)NC(=O)C2)C(=O)[C@@H](C)C1`, the Potency was 1660 nM (active).

Consider `CN(C)CCc1ccc(O)cc1`, for which the “viability” value is 91.1%. `C[C@](O)(CS(=O)(=O)c1ccc(F)cc1)C(=O)Nc1ccc(C#N)c(C(F)(F)F)c1`: the “viability” value was 107%. The same measure, in the same setting: in the case of `CC1=NN=C(c2ccc(N)cc2)c2cc3c(cc2C1)OCO3` it was 98.8%.

`C=C(C)[C@H]1Cc2c(ccc3c2O[C@@H]2COc4cc(OC)c(OC)cc4[C@@H]2C3=O)O1`: the Potency was 5260 nM (active). In the case of `CC(=O)N(C)c1cccc(-c2ccnc3c(C(=O)c4cccs4)cnn23)c1`, the “viability” value was 95.3%. On to `COc1ccc(C(=O)c2c(C)n(CCN3CCOCC3)c3cc(I)ccc23)cc1`, for which the Potency is 935 nM (active). Take `CNC(=O)c1ccc(N2C(=S)N(c3ccc(C#N)c(C(F)(F)F)c3)C(=O)C23CCC3)cc1F`: the “viability” value is 107%. Take `COC1=C[C@@H]2[C@@H]3Cc4ccc(OC)c(O)c4[C@]2(CCN3C)CC1=O`: the “viability” value is 90.3%. On to `COc1ccc2c(c1OC)CN1CCc3cc4c(cc3C1C2)OCO4` (stereo not given), for which the Potency is 1480 nM (active).

With `NC1CC1c1ccccc1` (stereo not given), the “viability” value is 96.7%. As for `CSCC[C@@H](NC(=O)[C@@H](Cc1ccccc1)NC(=O)CNC(=O)CNC(=O)[C@@H](N)Cc1ccc(O)cc1)C(=O)O`, the “viability” value was 98.5%. Consider `CC[C@@H](C(N)=O)N1CCCC1=O`, for which the “viability” value was 96.3%. Same read-out and setting: in the case of `CN1C(=O)CCS(=O)(=O)C1c1ccc(Cl)cc1` (stereo not given) it was 91.3%. Regarding `COc1ccc2c(c1)CN(C)CC2c1ccc(Cl)c(Cl)c1` (stereo not given), the Potency is 23500 nM (active). In the case of `O=C(NCC1CCOCC1)c1cnc(Nc2ccc(Cl)cc2Cl)nc1C(F)(F)F`, the “viability” value was 102%.

As to `Cc1c(C(=O)Nc2cccc(C(F)(F)F)c2)cc(-c2ccccc2)n1CCCN1CCOCC1`, the “viability” value was 96.9%. With `CC1=C(O)C(=O)C=C2C1=CC=C1[C@@]2(C)CC[C@@]2(C)[C@@H]3C[C@](C)(C(=O)O)CC[C@]3(C)CC[C@]12C`, the Potency was 3720 nM (active).

In the case of `CO[C@H]1CCC(O[C@H]2C[C@H]([C@]3(C)CC[C@]4(C[C@H](O)[C@@H](C)[C@@H]([C@@H](C)C=C(C)C(=O)[C@H](C)C[C@H](C)C(=O)O)O4)O3)O[C@]3(O[C@@H]([C@H]4O[C@@](O)(CO)[C@H](C)C[C@H]4C)C[C@H]3C)[C@H]2C)O[C@H]1C` (stereo not given in full), the Potency was 18700 nM (active).

For orientation: viability means a read-out of living cells in per cent, often relative to untreated cells.
